Screening data from PubChem.
Hits are enriched below; roughly 12% of the tested compounds scored in any of these assays.
G9a inh: qHTS Assay for Inhibitors of Histone Lysine Methyltransferase G9a. hit rate 8.8% among 350,000. Potency, µM (highest dose often 102 µM), most hits filed as inhibitors. Histone-lysine N-methyltransferase EHMT2 (Homo sapiens), Q96KQ7. G9a H3K9 monomethylation, AlphaScreen, 2 h. AID 504332, 2011; further: nearly all actives have a fitted effect of over 75% in size
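Compounds were preincubated with 20 nM G9a for 15 min, after which biotinylated H3K9 peptide (500 nM) and SAM (20 uM) started a 2 h room-temperature reaction. Monomethylated product was quantified by antibody-based AlphaScreen chemiluminescence.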
PI5P4Ka inh: qHTS for Inhibitors of phosphatidylinositol 5-phosphate 4-kinase (PI5P4K); PI5P4Kalpha enzyme, ADP-Glo luminescence, 60 min; stronger effect = lower value; max response, %; hit rate 1.2% among 330,000; AID 652105, 2013; active means max response of -50% or lower; inconclusive means between -30% and -50%; inactive means -30% or higher; further: value at the top dose of about 77 µM
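Single end-point luminescence (ADP-Glo) quantified ADP from PI5P4Kalpha turnover; ATP 5 microM final, 1 h at RT, 0.1% CHAPS and 0.28 mM EGTA in HEPES pH 7.4.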
PLK1 PBD block: qHTS for Inhibitors of PLK1-PDB (polo-like kinase 1 - polo-box domain): Primary Screen | AID 720504, 2013 | Plk1 PBD binding of FITC phosphopeptide, fluorescence polarization | Potency, µM, usual class: inhibitors | hit rate 2.8% among 360,000; further: series mostly up to about 57 µM; nearly all actives have a fitted effect of over 65% in size
BAZ2B inh: qHTS Assay for Inhibitors of BAZ2B; hit rate 4.4% among 360,000; Bromodomain adjacent to zinc finger domain protein 2B (Homo sapiens), Q9UIF8; AlphaScreen BAZ2B-H3K14Ac peptide displacement; Potency, µM (highest dose often 114 µM), actives largely listed as inhibitors; further: nearly all actives have a fitted effect of over 60% in size
Target sequence (Q9UIF8 whole entry, looked up, the tested form may be a part): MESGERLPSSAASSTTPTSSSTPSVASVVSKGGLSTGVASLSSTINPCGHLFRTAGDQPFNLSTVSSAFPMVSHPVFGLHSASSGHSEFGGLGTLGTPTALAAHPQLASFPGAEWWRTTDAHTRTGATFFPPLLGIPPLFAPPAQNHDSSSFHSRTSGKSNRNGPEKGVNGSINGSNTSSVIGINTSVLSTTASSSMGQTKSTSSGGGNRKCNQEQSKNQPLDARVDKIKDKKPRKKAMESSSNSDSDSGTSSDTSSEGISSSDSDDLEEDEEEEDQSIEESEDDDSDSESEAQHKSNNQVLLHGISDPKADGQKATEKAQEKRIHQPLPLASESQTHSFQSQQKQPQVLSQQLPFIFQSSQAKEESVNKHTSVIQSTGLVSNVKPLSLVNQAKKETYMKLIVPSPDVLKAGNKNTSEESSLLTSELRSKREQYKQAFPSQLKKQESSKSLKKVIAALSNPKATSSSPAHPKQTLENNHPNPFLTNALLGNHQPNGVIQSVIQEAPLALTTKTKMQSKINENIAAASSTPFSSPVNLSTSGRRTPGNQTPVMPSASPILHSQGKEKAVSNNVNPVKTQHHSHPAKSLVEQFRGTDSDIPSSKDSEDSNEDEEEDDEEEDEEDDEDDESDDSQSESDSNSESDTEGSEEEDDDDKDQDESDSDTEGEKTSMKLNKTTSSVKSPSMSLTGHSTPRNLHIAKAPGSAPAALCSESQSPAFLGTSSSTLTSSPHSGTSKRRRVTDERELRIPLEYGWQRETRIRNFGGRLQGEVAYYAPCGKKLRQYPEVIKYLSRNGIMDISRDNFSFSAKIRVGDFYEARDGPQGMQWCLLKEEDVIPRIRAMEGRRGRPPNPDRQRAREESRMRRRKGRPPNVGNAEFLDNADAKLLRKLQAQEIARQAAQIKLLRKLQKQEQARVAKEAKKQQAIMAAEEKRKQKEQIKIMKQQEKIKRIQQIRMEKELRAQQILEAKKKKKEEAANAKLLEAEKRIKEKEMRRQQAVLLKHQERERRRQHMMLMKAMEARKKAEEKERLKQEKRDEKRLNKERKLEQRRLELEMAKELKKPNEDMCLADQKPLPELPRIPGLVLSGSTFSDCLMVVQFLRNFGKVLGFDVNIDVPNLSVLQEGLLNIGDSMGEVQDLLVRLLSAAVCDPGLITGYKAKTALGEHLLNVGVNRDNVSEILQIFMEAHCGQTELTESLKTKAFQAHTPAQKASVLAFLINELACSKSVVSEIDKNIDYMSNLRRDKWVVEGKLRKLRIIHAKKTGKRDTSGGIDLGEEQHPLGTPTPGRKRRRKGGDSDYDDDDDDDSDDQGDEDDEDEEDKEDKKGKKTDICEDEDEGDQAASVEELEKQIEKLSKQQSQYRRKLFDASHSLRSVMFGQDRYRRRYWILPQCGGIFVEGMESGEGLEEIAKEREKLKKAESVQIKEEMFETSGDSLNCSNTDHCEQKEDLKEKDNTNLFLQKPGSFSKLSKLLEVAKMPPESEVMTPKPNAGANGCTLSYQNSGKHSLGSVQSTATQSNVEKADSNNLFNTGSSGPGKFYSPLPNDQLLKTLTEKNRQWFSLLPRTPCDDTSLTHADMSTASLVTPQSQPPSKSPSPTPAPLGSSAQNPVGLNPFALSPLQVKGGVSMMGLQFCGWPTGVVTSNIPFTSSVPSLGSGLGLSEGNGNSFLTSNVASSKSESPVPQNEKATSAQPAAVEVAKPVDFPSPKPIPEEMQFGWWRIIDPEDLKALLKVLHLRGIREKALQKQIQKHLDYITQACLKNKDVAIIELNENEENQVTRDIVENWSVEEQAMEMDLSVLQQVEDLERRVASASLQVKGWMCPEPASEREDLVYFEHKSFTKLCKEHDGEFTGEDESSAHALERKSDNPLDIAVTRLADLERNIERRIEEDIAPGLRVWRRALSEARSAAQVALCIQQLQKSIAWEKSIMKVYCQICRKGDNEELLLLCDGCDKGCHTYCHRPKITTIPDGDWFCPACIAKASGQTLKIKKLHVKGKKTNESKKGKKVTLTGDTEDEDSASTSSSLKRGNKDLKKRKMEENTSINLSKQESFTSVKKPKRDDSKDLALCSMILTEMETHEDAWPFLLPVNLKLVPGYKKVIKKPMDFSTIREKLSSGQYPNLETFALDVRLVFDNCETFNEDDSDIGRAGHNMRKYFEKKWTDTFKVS
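In this displacement format the biotinylated H3(5-23) peptide acetylated at Lys14 serves as ligand at 50 nM, with BAZ2B at 50 nM in PBS pH 7.4 containing 0.01% Tween-20. Donor and acceptor beads are 10 ug/mL final.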
HP1b binding inh: HTS for Inhibitors of HP1-beta Chromodomain Interactions with Methylated Histone Tails; Chromobox protein homolog 1 (Homo sapiens), P83916; AlphaScreen HP1-beta / biotin-H3K9me3 peptide binding; Potency, µM (highest dose often 114 µM), hits mostly inhibitors; hit rate 0.56% among 390,000; further: nearly all actives have a fitted effect of over 70% in size
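HP1-beta protein (50 nM final) preincubated 30 min at room temperature with biotinylated H3(1-18)K9me3 peptide (50 nM) in PBS pH 7.4, 0.01% Tween-20, then compound added for 30 min. AlphaScreen streptavidin donor/nickel chelate acceptor beads (10 ug/mL final), 30 min dark, luminescence read.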
JMJD2A Tudor inh: qHTS Assay for Inhibitors of JMJD2A-Tudor Domain. Lysine-specific demethylase 4A (Homo sapiens), O75164. AlphaScreen JMJD2A-Tudor / H3K4me3 peptide binding. Potency, µM (titrated, usually from 114 µM), actives largely listed as inhibitors. hit rate 4.4% among 390,000. AID 504339, 2011; further: nearly all actives have a fitted effect of over 50% in size
Hits are given with their value; – = inactive; ? = inconclusive; · = not tested or not shown; [ ] = dose if it differs, or a comment. Unless noted, the call rests on the fitted dose curve; in most records, active means well fitted curve in the direction sought with a large enough effect; inconclusive means small, poorly fitted or top-dose-only effect, or another doubt; inactive means no such curve, though single readings can be large; an effect the other way counts as inactive or inconclusive.

SMILES | G9a inh | PI5P4Ka inh | PLK1 PBD block | BAZ2B inh | HP1b binding inh | JMJD2A Tudor inh
CC(=NNC(=S)N1CCC1)c1ccccn1 | · | – | – | · | – | 20µM
COc1ccc(NC(=O)CSc2ncc(-c3ccc(Cl)cc3)[nH]2)cc1OC | – | · | · | ? | – | –
Cc1ccc(Sc2c(C)nn(C(C)(C)C)c2OC(=O)CC(C)C)cc1 | – | · | · | – | – | –
CC(=O)Nc1sc2c(c1C#N)CCCC2 | – | – | – | – | – | –
CN(C)C1(CN=Cc2cc(Cl)cc([N+](=O)[O-])c2O)CCCCC1 | ? | -62 | ? | 45µM | ? | 40µM
CC(C)C(=O)Nc1sc2c(c1C(N)=O)CCN(Cc1ccccc1)C2 | 71µM | – | – | – | – | –
CCc1ccc2c(c1)C(NC(C)=O)C(=O)N2CC (configuration not stated) | ? | – | – | – | – | –
O=C(c1ccco1)N1CCN(Cc2c(F)cccc2Cl)CC1 | – | – | – | – | – | –
COc1ccc(-n2c(C)cc(/C=N/Nc3nnc(C)n3N)c2C)cc1 | 11µM | – | – | ? | – | ?
Cc1nc(/C(=N/O)C(N)=O)cs1 | 13µM | – | 24µM | 50µM | – | –[11.4 µM]
CCOC(=O)c1c[nH]c2c(C)ccc(Cl)c2c1=O | – | – | 19µM | – | – | 28µM
CSCC[C@H](NC(=O)[C@@H]1Cc2ccccc2CN1)C(=O)NC1CCCC1 | · | – | – | – | – | –
CCC(C)NC(=O)c1ccc(N2CC3CC(C2)c2cccc(=O)n2C3)c(NC(=O)c2c(F)cccc2F)c1 (configuration not stated) | · | – | – | · | · | ·
COc1cc(OC)c(OC)cc1/C=N/n1c(-c2n[nH]c3c2CCC3)n[nH]c1=S | 1.6µM | – | ? | – | – | 3.2µM
N#Cc1c(NC(=O)CSc2nc(-c3ccco3)cc(C(F)(F)F)n2)sc2c1CCCC2 | ? | – | 21µM | – | – | –
COc1ccccc1NC(=O)CN1CCN(c2ccc(F)cc2)CC1 | · | – | 23.8µM | · | – | ?
CN1CCN(c2ccc(NC(=O)c3cccc(OCc4ccccc4)c3)cc2)CC1 | 16µM | – | – | ? | – | ?
O=C(NCc1cccs1)c1nn(-c2ccccc2)nc1CO | – | · | · | – | – | –
CN(C)c1ccc(-c2ccnc3c2CC(C)(C(=O)Nc2ccc(F)c(Cl)c2)O3)cc1 (configuration not stated) | · | – | – | · | · | ·
Cc1[nH]n(-c2ccccc2)c(=O)c1C=Nc1ccc(S(=O)(=O)N=C(N)N)cc1 | ? | – | – | – | – | –
Cc1ccc(S(=O)(=O)NCCc2csc3nc(-c4ccccc4C)nn23)cc1 | – | · | · | – | – | –
Cc1sc(NC(=O)COc2cccc(-n3cnnn3)c2)c(C#N)c1C | – | · | – | – | – | –
CCSc1nnc(NC(=O)C2Cc3ccccc3CN2C(=O)c2ccco2)s1 (configuration not stated) | ? | -52 | ? | ? | – | 79µM
CCCOC(c1ccccc1)(c1ccccc1)C(Oc1nc(C)cc(C)n1)C(=O)O (configuration not stated) | 71µM | – | – | – | – | –
O=C(CN1CCN(c2ccccc2)CC1)Nc1cccc([N+](=O)[O-])c1 | – | – | – | ? | – | –
COc1ccc(OC)c(/C=C2\S/C(=N/NC(=O)c3ccc4ccccc4c3)NC2=O)c1 | – | ? | ? | – | – | –
O=C(COc1ccc2c(c1)CCC2)NCc1ccc(Cl)cc1 | – | – | 29.9µM | – | – | –
CC1=C(C(=O)Nc2ccccc2)C(c2ccncc2)C(C#N)=C(SCC(=O)Nc2ccccc2)N1 (configuration not stated) | 28.2µM | – | ? | – | – | –
CC(C)Sc1nsc2nc(=O)c(/C=C3\C=Nc4ccccc43)c(N)n12 | – | ? | 27µM | · | – | ?
